# Source: PubChem BioAssay AID504621 (Broad Institute, 2011)
# Among all 310,000 compounds or so, about 970 (0.31%) were called active. The full list was thinned out, with actives kept by preference. Values without a mark were called inactive.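 The calls were made as follows: active = every replicate shows inhibition above about 80%, whatever the replicate mean (limit read from the data); inconclusive = mean inhibition reaches the set limit but some replicate falls short; inactive = the rest.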
# Assay: reduced ATP signal of yeast carrying P. falciparum Hsp90 – S. cerevisiae, BacTiter-Glo luminescence, single point, set 2, antimalarial PfHsp90 inhibitor project, primary screen (AID 504621);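 also: yeast relying on Plasmodium falciparum Hsp90 in place of its own; 0% = DMSO neutral controls and 100% = 20 µM radicicol positive controls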
# Conditions: S. cerevisiae expressing PfHsp90, growth, 48 h, at 9.4 µM, stronger effect = higher value, yeast lacking PDR1 and PDR3 efflux regulators
row,SMILES,inhibition
1,CCN(CC)CCCC(C)n1c2nc(=O)[nH]c(=O)c-2nc2cc(Cl)ccc21 (stereo not given),-9.23%
2,Cc1ccc2nc(Nc3ccccc3)cc(C)c2c1,-1.32%
3,O=C(Nc1ccc(S(=O)(=O)N2CCOCC2)cc1)C1CCN(S(=O)(=O)c2ccc(Cl)cc2)CC1,-11.4%
4,CC(C)(C)OC(=O)N(Cc1ccccc1)Cc1ccc(OCc2cccc(NC(=O)c3ccccc3)c2)cc1,25%
5,O=c1nc2s/c(=C\c3ccco3)c(=O)n2nc1Cc1ccccc1,109% (active)
6,CCN(C(=O)C1CCCN(c2nc(-c3ccc(OC)cc3)no2)C1)c1ccc(OC)cc1 (stereo not given),103% (active)
7,COc1cccc2c1C(=O)c1c(O)c3c(c(O)c1C2=O)CC(O)(C(C)=NNC(=O)c1ccc(Cl)c(Cl)c1)CC3OC1CC(N)C(O)C(C)O1 (stereo not given),-3.52%
8,O=C(NC1=CC(=O)c2ccccc2C1=O)c1ccccc1,54.3%
9,Cc1ccc2nc(-c3ccncc3)cc(C(=O)Nc3ccncc3)c2c1,-8.61%
10,COC(=O)/C=C\C(=O)Nc1cccc([N+](=O)[O-])c1,106% (active)
11,O=C(OC12CC3CC(CC(C3)C1)C2)c1ccc(NCc2cc(O)ccc2O)cc1,124% (active)
12,COC(=O)CC(CC(=O)OC)n1cccc1,10.4%
13,O=C(NN=Cc1ccccc1O)NN=Cc1ccccc1O,15.3%
14,COc1cc(/C=N/O)cc(Br)c1OS(=O)(=O)c1ccc(C)cc1,-10.1%
15,O=C1C(Cl)=C(Oc2ccccc2)C(=O)c2ccccc21,104% (active)
16,CCN(CC)S(=O)(=O)c1ccc(N2CCCC2)c(NC(=O)c2ccc([N+](=O)[O-])o2)c1,7.78%
17,Cc1cc(OCCCC(=O)Nc2cc(S(=O)(=O)N3CCOCC3)ccc2N2CCOCC2)ccc1Cl,-7.69%
18,COc1ccc(/C=C/C(=O)c2ccc(OC)cc2O)cc1,3.31%
19,O=C(CC(n1cncn1)C(Cl)(Cl)Cl)c1ccc([N+](=O)[O-])cc1 (stereo not given),123% (active)
20,CCCN(CCC)S(=O)(=O)c1cc2c(cc1Br)CCN2C(=O)CC,-17.7%
21,O=C(C[C@H]1C/C=C\C[C@@H](NC(=O)OCC2c3ccccc3-c3ccccc32)C(=O)O[C@@H](c2ccccc2)CNC1=O)N[C@H](CO)Cc1ccccc1,-13.9%
22,CC(CN1CCOCC1)OC(=O)c1ccc(Cl)cc1Cl (stereo not given),-17.2%
23,N#CC1=C(N)Oc2cc(N)ccc2C1c1ccccc1 (stereo not given),-6.35%

row,SMILES,inhibition
1,O=C(Nc1ccccc1)c1ccco1,1.65%
2,CC(=O)Oc1ccccc1C1=NN(C(C)=O)C(c2ccccc2)C1 (stereo not given),6.42%
3,CCCCN1CC(COc2ccccc2)Oc2cccc(F)c2S1(=O)=O (stereo not given),-1.66%
4,OCc1ccc(OCCCOc2cccc3cccnc23)cc1,24.6%
5,COCC(=O)N(C)[C@H]1C[C@H]2c3cc(Oc4ccccc4C)ccc3CCN2C(=O)[C@H]1[C@H](C)O,-8.3%
6,Cc1[nH]n(-c2ccc([N+](=O)[O-])cc2)c(=O)c1C=NCCN1CCN(C(=O)c2ccccc2F)CC1,86.9% (active)
7,OCC1(CO)CC2(C1)CC(CO)(CO)C2,6.26%
8,COc1ccc(NC(=O)N2CCCC(c3nc(-c4ccc(F)cc4)no3)C2)cc1 (stereo not given),-5.6%
9,O=[N+]([O-])c1ccc(C=NN=Cc2ccc([N+](=O)[O-])cc2)cc1,-1.39%
10,CCOc1ccc(NC(=O)c2nc(SCC)ncc2Cl)cc1,15.7%
11,Cc1ccc(/C=N/NC(=O)c2cc3ccccc3cc2O)o1,-3.13%
12,CCN1/C(=C\c2ccc3ccccc3[n+]2CC)Sc2cc(C)ccc21,87.5% (active)
13,CC(=O)Oc1ccc(OC(C)=O)c2c1C1C=CC2CC1,-4.99%
14,CCOC(=O)CCC(NC(=O)c1ccc(CNc2nc3cc(C(F)(F)F)ccc3nc2C(=O)OCC)cc1)C(=O)OCC (stereo not given),-2.78%
15,COc1ccc(OCc2cn3c(C)cc(C)nc3n2)cc1,-13.7%
16,CC(C)NC(=O)c1ccc(Cl)cc1Cl,-8.78%
17,C/C(=N\NC(=O)c1ccccc1F)c1ccccn1,-13%
18,Cn1nccc1C(=O)N1CCCC(C(=O)c2ccc(Oc3ccccc3)cc2)C1 (stereo not given),-45.9%
19,CCOc1ccc(S(=O)(=O)N2CCN(C(=O)c3oc4ccccc4c3C)CC2)cc1,-16.3%
20,Oc1ccc(Br)cc1/C=N/Nc1ccccn1,107% (active)
21,O=C(CCC(=O)OCc1ccc(Cl)cc1)Nc1ccccc1,-21.6%
22,Cc1cc(-c2n[nH]c(=S)n2/N=C/C(Br)=C/c2ccccc2)n[nH]1,109% (active)
23,CCc1ccc(C(=O)C(C)OC(=O)CN2C(=O)NC3(CCCC3)C2=O)cc1 (stereo not given),-1.32%

row,SMILES,inhibition
1,O=C(CC(O)(C(F)(F)F)C(F)(F)F)Nc1ccc(Cl)c(Cl)c1,123% (active)
2,CSCCC(NC(=O)COc1ccccc1)C(=O)N1CCN(c2cccc(C(F)(F)F)c2)CC1 (stereo not given),46.4%
3,COC(=O)c1ccc(NCc2cc(O)ccc2O)cc1,30.3%
4,COc1cc(C(=O)NCc2ccncc2)cc(Br)c1OCc1ccccc1,46.3%
5,CCN(/N=C/c1ccc(N(C)C)cc1)c1nc2ccccc2[nH]1,24%
6,CCOc1ccc(C(C)C)cc1S(=O)(=O)n1nc(C)cc1C,11.4%
7,S=c1[nH]nc(-c2cc(-c3ccccc3)n[nH]2)n1/N=C/c1c2ccccc2cc2ccccc12,-28.2%
8,CCCCN(C(=O)CSCc1ccc(C)cc1)c1c(N)n(Cc2ccccc2)c(=O)[nH]c1=O,-17.2%
9,CCOC(=O)[C@H]1[C@H]2COc3ccc(Br)cc3[C@@H]2N2C(=O)CN(C)C(=O)[C@@]12C,3.33%
10,COC(=O)c1ccc(COc2ccc(/C=C/C(=O)c3ccc(OC)c(CSCC(=O)O)c3)cc2OC)cc1,1.15%
11,COc1ccc(-c2ccc3c(c2)[C@@H]2C[C@H](N(C)S(=O)(=O)c4ccccc4)[C@H]([C@H](C)O)C(=O)N2CC3)cc1,6.39%
12,Cc1ccccc1NCC(=O)N/N=C\c1ccc([N+](=O)[O-])s1,-6.37%
13,C[C@@H]1C[C@@H]2O[C@H]2/C=C\C=C\C(=O)Cc2c(Cl)c(O)cc(O)c2C(=O)O1,95% (active)
14,O=C(/C=C/c1ccc(Cl)c([N+](=O)[O-])c1)c1cccnc1,104% (active)
15,O=C(Cc1ccc(S(=O)(=O)N2CCOCC2)s1)Nc1ccc(Br)c(C(F)(F)F)c1,0.787%
16,C/C(=N\NC(=O)Cc1ccc(Cl)cc1)c1ccccn1,-4.85%
17,COc1ccc(CC(=O)NC(C)c2ccc(Cl)c(Cl)c2)cc1S(=O)(=O)N1CCOCC1 (stereo not given),15.2%
18,CCCCC(=O)NC(c1ccc(OC)c(OC)c1)c1ccc2cccnc2c1O (stereo not given),25.2%
19,CN(O)C(=S)c1ccccc1,104% (active)
20,CN(C)S(=O)(=O)Oc1ccccc1C(=O)Nc1ccccc1Cl,15.5%
21,COc1ccccc1C(=O)c1ccccc1C(=O)c1ccccc1,-29.9%
22,COc1ccc(Cn2cc(CN3CCS(=O)(=O)N(Cc4ccc(-c5cccc(Cl)c5)cc4)C(C)C3=O)nn2)cc1 (stereo not given),-24.7%
23,Cc1cc([N+](=O)[O-])ccc1NS(=O)(=O)c1ccccc1,-35.7%

row,SMILES,inhibition
1,COc1ccc(CCC(=O)Nc2ccc(Cl)c(S(=O)(=O)N3CCOCC3)c2)cc1OC,-12.1%
2,O=C(NCc1ccc2c(c1)OCO2)c1c(-c2ccsc2)sc2ccccc12,20.1%
3,COc1cccc(/C=N/Nc2ncc(C(F)(F)F)cc2Cl)c1O,91.5% (active)
4,O=C(CNC(=O)c1cc(S(=O)(=O)N2CCOCC2)ccc1N1CCCC1)Nc1ccc(F)c(F)c1,-6.44%
5,O=C(CN1C(=O)NC2(CCCCCCC2)C1=O)NCc1ccc(F)cc1,12.2%
6,CCC(=O)/C(=C(/O)c1ccccc1)c1nc2ccccc2[nH]1,-12.2%
7,Cc1nnsc1C(=O)N/N=C/c1ccccc1Cl,1.6%
8,Cc1c[n+]([O-])ccc1[N+](=O)[O-],4.7%
9,CCOC(=O)C1CCCN(C(=O)CN(c2ccc(OC)cc2)S(=O)(=O)c2c(C)noc2C)C1 (stereo not given),14.1%
10,CCNC(=O)N1CCCC(C(=O)c2ccc(-c3ccccc3)cc2)C1 (stereo not given),-1.67%
11,O=S(=O)(NC1CC1)c1ccc(Cl)cc1,-7.47%
12,CCCCNC(=O)C(C)N(CCN(C)C)C(=O)CCCN1C(=O)NC(c2ccc(Cl)cc2)C(C(=O)OCc2ccccc2)=C1C (stereo not given),-3.34%
13,O=C(Nc1ccccc1)Oc1cccc2cccnc12,104% (active)
14,Cc1cccc(C)c1NC(=O)CN(C)C(=O)CCC(=O)c1ccccc1,3.14%
15,O=S(=O)(Cc1ccc(Cl)cc1Cl)c1ccc(Cl)cc1,-35.8%
16,CN(CCc1ccccc1)C(=O)c1cccc(NC(=O)Cc2cccc(NC(=O)C3CCCN(C(=O)CCc4ccccc4)C3)c2)c1 (stereo not given),-1.39%
17,C#CCOCCOCCOCCNc1nc(N2CCN(C(=O)Cn3cc(CCO)nn3)CC2)nc(N2CCN(C(=O)[C@H](CCCCN)n3cc(CCCC)nn3)CC2)n1,-9.73%
18,CC(=O)N(C1=C(Cl)C(=O)c2ccccc2C1=O)c1ccc(C(=O)O)cc1,13.4%
19,O=C(Cc1nc2ccccc2[nH]c1=O)c1ccc(Cl)cc1,-1.68%
20,C=CC[C@@H](Cc1ccc(F)cc1)C(=O)OC[C@H]1CCCN1C(=O)[C@H](CC=C)CC(=O)N(CCO)Cc1ccccc1,6.25%
21,CCS(=O)(=O)Nc1cccc(-c2cc(-c3ccccc3)c3cc(C)ccc3n2)c1,102% (active)
